# Measured values published in PubChem BioAssay (NCATS).
# Values without a mark were called inactive. Records with an inconclusive call do not appear. Where a call stands in place of a potency, no number is given. Active and inactive are the calls of the source. Unless noted, the call rests on the fitted dose curve; in most records, active means well fitted curve in the direction sought with a large enough effect; inconclusive means small, poorly fitted or top-dose-only effect, or another doubt; inactive means no such curve, though single readings can be large; an effect the other way counts as inactive or inconclusive.
# What was measured:
# [1] = qHTS to identify inhibitors of the type 1 interferon - major histocompatibility complex class I in skeletal muscle: primary screen against the NCATS Pharmaceutical Collection (AID 1347407);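 further: luminescence of HiBiT knocked into endogenous HLA-B as interferon-induced MHC class I level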
# Method in brief: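 HLA-B HiBiT myoblasts, dexamethasone-free growth medium + 4 ng/ml IFN-b; compounds pinned 1 h after seeding, […] from 46 uM; 24 h, 37 C, 5% CO2; lytic HiBiT detection, 10 min RT, luminescence.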
# [2] = molecular target: Protein phosphatase 1D (Homo sapiens) (UniProt O15297); assay: Rhodamine-PBP qHTS Assay for Modulators of WT P53-Induced Phosphatase 1 (WIP1) (AID 1347425)
# Sequence of Protein phosphatase 1D (Homo sapiens) (O15297 whole entry, looked up): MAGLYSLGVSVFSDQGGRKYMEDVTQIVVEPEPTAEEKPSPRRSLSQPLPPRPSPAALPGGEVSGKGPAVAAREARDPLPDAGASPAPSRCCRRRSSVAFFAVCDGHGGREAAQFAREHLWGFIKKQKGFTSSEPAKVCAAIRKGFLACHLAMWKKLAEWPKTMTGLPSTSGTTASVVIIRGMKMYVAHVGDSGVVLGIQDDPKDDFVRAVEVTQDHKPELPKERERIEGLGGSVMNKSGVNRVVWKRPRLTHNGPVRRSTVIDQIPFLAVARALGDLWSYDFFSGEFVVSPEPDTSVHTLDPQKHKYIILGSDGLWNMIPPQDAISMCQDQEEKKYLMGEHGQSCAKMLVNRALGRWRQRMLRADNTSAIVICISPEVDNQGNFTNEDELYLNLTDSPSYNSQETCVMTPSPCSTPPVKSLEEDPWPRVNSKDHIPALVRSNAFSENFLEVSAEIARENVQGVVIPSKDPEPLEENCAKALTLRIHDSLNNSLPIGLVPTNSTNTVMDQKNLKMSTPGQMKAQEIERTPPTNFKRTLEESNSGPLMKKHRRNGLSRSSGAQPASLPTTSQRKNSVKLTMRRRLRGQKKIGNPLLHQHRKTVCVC
# Method in brief: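 The read-out is the change in Rhodamine-PBP fluorescence (f1 - f0, ex 525/em 598 nm) as Pi is released, read each minute for 11 min. Final reaction: 5 nM WIP1, 10 uM phosphopeptide VEPPL-pS-QETFS, 10 uM Rh-PBP, 50 mM Tris-HCl pH 7.5, 30 mM MgCl2. Compound was preincubated with enzyme for 1 hour at room temperature.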
# [3] = Primary qHTS for inhibitors of La Crosse Virus (LACV) - induced cell death in SH-SY5Y cells (AID 1508616);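 further: top concentration of the series differs between compounds; higher means more rescue of cells from virus-induced death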
# Method in brief: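 Rescue of virus-induced death was read as ATPLite luminescence after 6 days at 37C, scaled between DMSO wells with LACV and without virus. Cells were SH-SY5Y, 6000/well, infected at 0.01 MOI after compound addition.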
# [4] = molecular target: Calcium and integrin-binding protein 1 (Homo sapiens) (UniProt Q99828); assay: Primary qHTS for Identification of Calcium Integrin Binding Protein 1 (CIB1) Competitor (AID 1508620);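 further: GST tagged CIB1 binding a fluorescein labelled alphaIIb integrin peptide tracer; top concentration of the series differs between compounds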
# Sequence of Calcium and integrin-binding protein 1 (Homo sapiens) (Q99828 whole entry, looked up): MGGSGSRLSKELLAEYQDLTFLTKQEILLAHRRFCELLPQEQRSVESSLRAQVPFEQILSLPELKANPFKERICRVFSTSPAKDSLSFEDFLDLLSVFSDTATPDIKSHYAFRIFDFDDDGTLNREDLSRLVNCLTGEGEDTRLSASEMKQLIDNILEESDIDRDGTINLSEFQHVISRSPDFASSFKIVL
# Method in brief: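 Fluorescence polarization competition: GST-tagged CIB1 (1 uM final) preincubated with compound 15 min at room temperature, then FITC-labelled alphaIIb peptide (100 nM final) added. After 15 min at room temperature, polarization read at Ex 480/Em 540.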
# [5] = A High-Content qHTS Against Drug Library for the Identification of Small Molecules that Inhibit DYT1 Early Onset Primary Dystonia-Associated Cell Pathology (AID 1645839; calls by dose curve; further: series mostly up to about 46 µM)
# Method in brief: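 Cells were seeded and left for 24 h, then dosed with compound alongside tetracycline induction of mutant EGFP-TorsinA. They were incubated for 48 h, fixed in 4% paraformaldehyde, permeabilized and imaged for mislocalization (%pathology) and cell count.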
# [6] = molecular target: Cytochrome P450 2D6 (Homo sapiens) (UniProt P10635); assay: Cytochrome P450 family 2 subfamily D member 6 (CYP2D6) small molecule antagonists: luciferase biochemical (cell-free) qHTS assay (AID 1645840; active means well fitted curve in the direction sought with a large enough effect in the repeat runs; an effect the other way counts as inactive or inconclusive; further: nearly all actives have a fitted effect of over 55% in size; further: potency means the concentration at half of the fitted maximal effect)
# Sequence of Cytochrome P450 2D6 (Homo sapiens) (P10635 whole entry, looked up): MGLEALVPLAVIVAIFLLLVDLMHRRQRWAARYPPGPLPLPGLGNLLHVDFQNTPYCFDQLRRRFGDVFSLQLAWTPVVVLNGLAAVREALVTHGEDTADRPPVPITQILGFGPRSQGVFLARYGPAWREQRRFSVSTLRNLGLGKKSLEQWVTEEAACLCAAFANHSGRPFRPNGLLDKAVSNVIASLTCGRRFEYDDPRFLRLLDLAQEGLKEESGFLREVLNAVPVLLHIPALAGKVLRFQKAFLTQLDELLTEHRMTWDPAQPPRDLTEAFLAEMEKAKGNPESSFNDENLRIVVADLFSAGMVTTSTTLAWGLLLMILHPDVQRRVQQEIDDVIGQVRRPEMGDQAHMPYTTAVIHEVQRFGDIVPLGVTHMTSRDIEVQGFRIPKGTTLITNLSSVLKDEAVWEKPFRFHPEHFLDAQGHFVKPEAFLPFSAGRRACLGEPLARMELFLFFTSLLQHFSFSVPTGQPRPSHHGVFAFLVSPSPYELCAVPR
# Method in brief: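 P450-Glo CYP2D6 system: proluciferin substrate converted by enzyme to luciferin, read by luminescence proportional to activity. Enzyme-substrate mix with compound 10 min at room temperature, then NADPH regeneration 1 h before detection reagent.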
# [7] = molecular target: Cytochrome P450 2C9 (Homo sapiens) (UniProt P11712); assay: Cytochrome P450 family 2 subfamily C member 9 (CYP2C9) small molecule antagonists: luciferase biochemical (cell-free) qHTS assay (AID 1645842; active means well fitted curve in the direction sought with a large enough effect in the repeat runs; an effect the other way counts as inactive or inconclusive; further: nearly all actives have a fitted effect of over 55% in size; further: potency means the concentration at half of the fitted maximal effect)
# Sequence of Cytochrome P450 2C9 (Homo sapiens) (P11712 whole entry, looked up): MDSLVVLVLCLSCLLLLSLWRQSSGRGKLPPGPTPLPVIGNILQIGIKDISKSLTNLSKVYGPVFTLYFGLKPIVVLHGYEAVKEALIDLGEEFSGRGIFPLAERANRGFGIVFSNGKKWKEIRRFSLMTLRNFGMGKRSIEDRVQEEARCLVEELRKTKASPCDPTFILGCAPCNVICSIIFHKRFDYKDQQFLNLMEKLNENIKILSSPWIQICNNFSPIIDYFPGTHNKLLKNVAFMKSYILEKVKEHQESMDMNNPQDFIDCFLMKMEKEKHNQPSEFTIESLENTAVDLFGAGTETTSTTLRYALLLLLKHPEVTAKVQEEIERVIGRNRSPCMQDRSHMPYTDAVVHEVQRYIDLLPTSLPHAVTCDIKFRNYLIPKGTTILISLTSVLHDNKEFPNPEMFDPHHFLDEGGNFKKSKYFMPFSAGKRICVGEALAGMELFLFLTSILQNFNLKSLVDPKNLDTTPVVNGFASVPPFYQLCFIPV
# Method in brief: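 P450-Glo CYP2C9 system: proluciferin substrate with enzyme in mix containing 0.4% BSA, 10 min at room temperature, then NADPH regeneration solution added and incubated 1 h at 37C. Detection reagent stopped reaction; luminescence read after 20 min as RLU.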
# [8] = qHTS for inhibitors of adenylyl cyclases using a fission yeast platform: a pilot screen against the NCATS LOPAC library (AID 1347410)
# Method in brief: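 Read-out: fbp1-GFP fluorescence by laser scanning cytometry (488 nm laser), a gain of signal when AC/cAMP-PKA signalling is inhibited. Strain CHP2027 expressing AC9, GNAS and PDE4D2; compounds at up to 57 µM; 18 h, 30C.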
# [9] = molecular target: Single-stranded DNA cytosine deaminase (Homo sapiens) (UniProt Q9GZX7); assay: Validation qHTS assay for inhibitors of Activation Induced Cytidine Deaminase (AID): AID signal (AID 1347429)
# Sequence of Single-stranded DNA cytosine deaminase (Homo sapiens) (Q9GZX7 whole entry, looked up): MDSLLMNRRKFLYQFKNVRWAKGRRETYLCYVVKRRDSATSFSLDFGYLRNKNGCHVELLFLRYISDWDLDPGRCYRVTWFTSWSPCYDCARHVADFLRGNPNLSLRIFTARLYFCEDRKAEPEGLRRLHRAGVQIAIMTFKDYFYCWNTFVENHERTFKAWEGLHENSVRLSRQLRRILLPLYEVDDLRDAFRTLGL
# Method in brief: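 Compounds (final up to 114 uM) preincubated with AID plus UDG; 250 nM DJC20/DJC23 substrate mix (4x stock) added, 4 hr at room temperature, then NaOH, 30 min. Read 1 fluorescence at 540 nm excitation, 590 nm emission.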
# [10] = molecular target: Calcium and integrin-binding protein 1 (Homo sapiens) (UniProt Q99828); assay: Validation qHTS for Identification of Calcium Integrin Binding protein 1 (CIB1) Competitor (AID 1508618)
# Method in brief: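 CIB1-GST (1 uM final) incubated 15 min at room temperature with compounds (up to 114 uM), then FITC-labelled alphaIIb peptide (100 nM) added. FP read (Ex 480/Em 540) after 15 min, pH 7.4 buffer containing 5 mM CaCl2.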
# Papain (Carica papaya) = Papain (Carica papaya) (UniProt P00784); assay: Primary qHTS assay for inhibitors of the protease papain (AID 1645873);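 further: papain turnover of Z-FR-AMC read as the AMC fluorescence gain over 10 min; series mostly up to about 50 µM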
# Sequence of Papain (Carica papaya) (P00784 whole entry, looked up): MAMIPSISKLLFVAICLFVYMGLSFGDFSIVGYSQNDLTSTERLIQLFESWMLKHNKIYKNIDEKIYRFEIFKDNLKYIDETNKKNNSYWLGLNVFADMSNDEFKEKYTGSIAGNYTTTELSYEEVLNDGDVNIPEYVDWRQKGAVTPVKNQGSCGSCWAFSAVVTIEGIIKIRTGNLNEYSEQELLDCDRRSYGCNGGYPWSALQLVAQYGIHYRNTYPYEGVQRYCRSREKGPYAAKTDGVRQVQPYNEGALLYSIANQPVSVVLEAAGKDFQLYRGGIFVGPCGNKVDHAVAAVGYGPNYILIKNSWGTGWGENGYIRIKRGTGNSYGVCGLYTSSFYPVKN
# [11] = qHTS to identify inhibitors of the type 1 interferon - major histocompatibility complex class I in skeletal muscle: primary screen against the NCATS Mechanism Interrogation Plate v5.0 (MIPE) Libary (AID 1347411); further: nearly all actives have a fitted effect of over 65% in size
# Method in brief: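 Luminescence from CRISPR HiBit-tagged endogenous HLA-B in human myoblasts reported MHC class I level after 24 h of IFN-beta (4 ng/ml) plus compound. Compounds ran as 11-point 1:3 series, top 46 uM final.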
# [12] = molecular target: Protein phosphatase 1D (Homo sapiens) (UniProt O15297); assay: RapidFire Mass Spectrometry qHTS Assay for Modulators of WT P53-Induced Phosphatase 1 (WIP1) (AID 1347424); further: series mostly up to about 63 µM
# Method in brief: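 RapidFire MS readout of dephosphorylated VEPPL-S-QETFS product, with 1 uM isotope-labelled peptide standard. Reaction: 10 nM WIP1, 2 uM phosphopeptide substrate, 5 min, room temperature, after 1 h compound preincubation; stopped with 0.5% formic acid.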
# [13] = Primary qHTS for small molecule stabilizers of the endoplasmic reticulum resident proteome: Secreted ER Calcium Modulated Protein (SERCaMP) assay (AID 1508630)
# Method in brief: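 The SH-SY5Y reporter protocol was run at 3 concentrations up to 38.3 uM (primary) or 11 concentrations (follow-up): 16 h compound, 100 nM thapsigargin for 4 h, then extracellular luciferase luminescence.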
# [14] = molecular target: Cytochrome P450 3A4 (Homo sapiens) (UniProt P08684); assay: Cytochrome P450 family 3 subfamily A member 4 (CYP3A4) small molecule antagonists: luciferase qHTS assay (AID 1645841; active means well fitted curve in the direction sought with a large enough effect in the repeat runs; an effect the other way counts as inactive or inconclusive; further: nearly all actives have a fitted effect of over 45% in size)
# Sequence of Cytochrome P450 3A4 (Homo sapiens) (P08684 whole entry, looked up): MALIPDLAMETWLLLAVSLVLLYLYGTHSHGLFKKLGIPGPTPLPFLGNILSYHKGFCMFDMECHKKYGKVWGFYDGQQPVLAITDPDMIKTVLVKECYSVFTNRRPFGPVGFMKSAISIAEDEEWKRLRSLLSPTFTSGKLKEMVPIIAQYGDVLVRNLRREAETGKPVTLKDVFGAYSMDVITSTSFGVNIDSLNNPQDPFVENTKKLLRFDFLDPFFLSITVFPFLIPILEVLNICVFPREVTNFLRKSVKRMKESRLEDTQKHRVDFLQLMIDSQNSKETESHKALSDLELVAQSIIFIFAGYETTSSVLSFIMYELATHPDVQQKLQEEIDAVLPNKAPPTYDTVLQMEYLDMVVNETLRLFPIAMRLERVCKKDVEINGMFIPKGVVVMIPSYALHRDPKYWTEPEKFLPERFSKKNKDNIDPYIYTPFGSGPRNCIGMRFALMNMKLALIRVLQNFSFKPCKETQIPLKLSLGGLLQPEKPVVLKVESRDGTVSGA
# Method in brief: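 P450-Glo CYP3A4 enzyme with proluciferin substrate preincubated 10 min with compound at room temperature, then NADPH regeneration 1 h. Luciferin detection reagent added for 20 min; luminescence recorded. Ketoconazole positive control.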
smiles,measurement,setting,value
N#CSCC(=O)O,Potency,[1],inactive
same,outcome,[2],inactive
same,outcome,[3],inactive
same,Potency,[4],inactive
same,Potency,[5],inactive
same,Potency,[6],inactive
same,Potency,[7],inactive
COc1cccc2c1[C@@H]1CN(CCCCn3c(=O)[nH]c4c(sc5ncc(-c6ccccc6)nc54)c3=O)C[C@@H]1CO2,outcome,[8],inactive
same,outcome,[9],inactive
same,outcome,[10],inactive
same,outcome,Papain (Carica papaya),inactive
CCC1=C[C@@H]2CN(C1)Cc1c([nH]c3ccccc13)[C@@](C(=O)OC)(c1cc3c(cc1OC)N(C)[C@H]1[C@@](O)(C(=O)OC)[C@H](OC(C)=O)[C@]4(CC)C=CCN5CC[C@]31[C@@H]54)C2,Potency,[11],inactive
same,Potency,[12],inactive
same,outcome,[2],inactive
same,outcome,[3],inactive
same,Potency,[4],inactive
same,Potency,[13],inactive
Nc1c2ccccc2nc2ccccc12,Potency,[1],inactive
same,outcome,[2],inactive
same,Potency,[4],inactive
same,Potency,[13],inactive
same,Potency,[5],inactive
same,Potency,[6],17.4 µM (active)
same,Potency,[7],inactive
Cc1nc(C2CCCCC2)c(-c2ccc(S(N)(=O)=O)c(F)c2)o1,Potency,[12],inactive
same,outcome,[2],inactive
same,outcome,[3],inactive
same,Potency,[4],inactive
CN1C(CSCC(F)(F)F)Nc2cc(Cl)c(S(N)(=O)=O)cc2S1(=O)=O (stereo unspecified),Potency,[1],inactive
same,outcome,[2],inactive
same,outcome,[3],inactive
same,Potency,[4],inactive
same,Potency,[6],inactive
same,Potency,[7],inactive
CO/N=C(/C(=O)N[C@@H]1C(=O)N2C(C(=O)[O-])=C(C[n+]3ccn4ncccc43)CS[C@H]12)c1nsc(N)n1,Potency,[1],inactive
same,outcome,[2],inactive
same,Potency,[5],inactive
same,Potency,[6],inactive
same,Potency,[7],inactive
CCCC(=O)O[C@]1(C(=O)CC)CC[C@H]2[C@@H]3CCC4=CC(=O)CC[C@]4(C)[C@H]3[C@@H](O)C[C@@]21C,Potency,[1],inactive
same,outcome,[3],inactive
same,Potency,[4],inactive
same,Potency,[6],12.3 µM (active)
OCCOCCN1CCN(C(c2ccccc2)c2ccc(Cl)cc2)CC1 (stereo unspecified),Potency,[1],inactive
same,outcome,[3],inactive
same,Potency,[4],inactive
same,Potency,[13],inactive
CCn1ccc(NS(=O)(=O)c2ccc(N)cc2)nc1=O,Potency,[1],inactive
same,outcome,[2],inactive
same,outcome,[3],inactive
same,Potency,[4],inactive
same,Potency,[5],inactive
same,Potency,[6],inactive
same,Potency,[7],inactive
C[C@@H](O[C@H]1OCCN(Cc2n[nH]c(=O)[nH]2)[C@H]1c1ccc(F)cc1)c1cc(C(F)(F)F)cc(C(F)(F)F)c1,Potency,[1],inactive
same,outcome,[3],inactive
same,Potency,[4],inactive
same,Potency,[6],20.4 µM (active)
same,Potency,[7],12.1 µM (active)
CCOC(=O)C1=C(C)NC(C)=C(C(=O)OCC)C1c1ccccc1/C=C/C(=O)OC(C)(C)C,Potency,[12],inactive
same,outcome,[2],inactive
same,outcome,[3],inactive
same,Potency,[4],inactive
same,Potency,[13],inactive
same,Potency,[7],0.49 µM (active)
O=C(O)c1ccccc1Nc1cc(Cl)ccc1C(=O)O,Potency,[12],inactive
same,outcome,[2],inactive
same,outcome,[3],inactive
same,Potency,[4],inactive
same,Potency,[13],inactive
same,Potency,[5],inactive
same,Potency,[6],inactive
same,Potency,[7],inactive
CN(C)CCN1CCN(c2cccc(Cl)c2)C1=O,Potency,[12],inactive
same,outcome,[2],inactive
same,outcome,[3],inactive
same,Potency,[4],inactive
same,Potency,[5],inactive
same,Potency,[6],15.5 µM (active)
same,Potency,[7],inactive
C[C@]12CCC(=O)C=C1CC[C@@H]1[C@@H]2[C@@H](O)C[C@@]2(C)[C@H]1CC[C@]2(O)C(=O)COC(=O)CCC(=O)O,Potency,[12],inactive
same,outcome,[2],inactive
same,outcome,[3],inactive
same,Potency,[4],inactive
same,Potency,[13],inactive
same,Potency,[5],inactive
same,Potency,[6],inactive
same,Potency,[7],inactive
CCN(CC)CC(=O)OCC(=O)[C@@]1(O)CC[C@H]2[C@@H]3CCC4=CC(=O)CC[C@]4(C)[C@H]3[C@@H](O)C[C@@]21C,Potency,[12],inactive
same,outcome,[2],inactive
same,outcome,[3],inactive
same,Potency,[4],inactive
same,Potency,[13],inactive
same,Potency,[5],inactive
same,Potency,[6],inactive
same,Potency,[7],inactive
CCNC(=O)NCCCOc1cccc(CN2CCCCC2)c1,Potency,[12],inactive
same,outcome,[2],inactive
same,outcome,[3],inactive
same,Potency,[4],inactive
same,Potency,[13],inactive
same,Potency,[5],inactive
CC(NCCC(c1ccccc1)c1ccccc1)c1ccccc1 (stereo unspecified),Potency,[12],inactive
same,outcome,[2],inactive
same,outcome,[3],inactive
same,Potency,[4],inactive
same,Potency,[13],inactive
same,Potency,[6],0.0871 µM (active)
same,Potency,[7],13.8 µM (active)
O=C(OCC(O)CO)c1ccccc1Nc1ccnc2c(C(F)(F)F)cccc12 (stereo unspecified),Potency,[12],inactive
same,outcome,[2],inactive
same,outcome,[3],inactive
same,Potency,[4],inactive
same,Potency,[13],inactive
same,Potency,[5],inactive
same,Potency,[6],11 µM (active)
same,Potency,[7],6.17 µM (active)
Cn1c(=O)c2c(ncn2CC(=O)O)n(C)c1=O,Potency,[12],inactive
same,outcome,[2],inactive
same,outcome,[3],inactive
same,Potency,[4],inactive
same,Potency,[13],inactive
same,Potency,[5],inactive
same,Potency,[6],inactive
same,Potency,[7],inactive
NS(=O)(=O)c1cc(C(=O)NN2C[C@H]3[C@H]4CCC(C4)[C@H]3C2)ccc1Cl,Potency,[12],inactive
same,outcome,[2],inactive
same,outcome,[3],inactive
same,Potency,[4],inactive
same,Potency,[13],inactive
same,Potency,[5],inactive
same,Potency,[6],inactive
same,Potency,[7],inactive
CCOC(=O)NNc1nncc2ccccc12,Potency,[12],inactive
same,outcome,[2],inactive
same,outcome,[3],inactive
same,Potency,[4],inactive
same,Potency,[13],inactive
same,Potency,[5],inactive
same,Potency,[7],inactive
COCCc1ccc(OCC2CO2)cc1 (stereo unspecified),Potency,[12],inactive
same,outcome,[2],inactive
same,outcome,[3],inactive
same,Potency,[4],inactive
same,Potency,[13],inactive
same,Potency,[6],inactive
same,Potency,[7],inactive
CN(C(=O)C(Cl)Cl)c1ccc(OC(=O)c2ccco2)cc1,Potency,[12],inactive
same,outcome,[2],inactive
same,outcome,[3],inactive
same,Potency,[4],inactive
same,Potency,[13],inactive
same,Potency,[5],inactive
same,Potency,[6],inactive
CC(C)NC(=O)c1ccc(C=O)cc1,Potency,[12],inactive
same,outcome,[2],inactive
same,outcome,[3],inactive
same,Potency,[4],inactive
same,Potency,[13],inactive
same,Potency,[5],inactive
same,Potency,[6],inactive
same,Potency,[7],inactive
CCCC(=O)O[C@]1(C(=O)COC(=O)CC)CC[C@H]2[C@@H]3CCC4=CC(=O)CC[C@]4(C)[C@H]3[C@@H](O)C[C@@]21C,Potency,[12],inactive
same,outcome,[2],inactive
same,outcome,[3],inactive
same,Potency,[4],inactive
same,Potency,[13],inactive
same,Potency,[5],inactive
same,Potency,[6],inactive
same,Potency,[14],inactive
CCCCCCCCCCCCCCCCCCNC(=O)OC1CCN(C(=O)OC[C@H](COC(=O)N(Cc2cccc[n+]2CC)C(=O)c2ccccc2OC)OC)CC1,Potency,[12],inactive
same,outcome,[2],inactive
same,outcome,[3],inactive
same,Potency,[4],inactive
same,Potency,[13],inactive
same,Potency,[6],17.4 µM (active)
